Values joined by “and” are separate entries in the source; they are usually repeats but may differ in a detail not shown here. Identical values can stand only once. Values without a mark were called inactive. Results filed as inconclusive are left out. Active and inactive are the calls of the source. The call rests on the fitted dose curve; in most records, active means well fitted curve in the direction sought with a large enough effect; inconclusive means small, poorly fitted or top-dose-only effect, or another doubt; inactive means no such curve, though single readings can be large; an effect the other way counts as inactive or inconclusive.

The nature of experiment [1]: qHTS Assay for Identifying Gametocytocidal Compounds (AID 743244). Further: potency means the concentration at half of the fitted maximal effect.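 On max response: on the % scale 0 is the no-effect control and ±100 the full control effect; actives lower the fluorescent signal which means gametocytes are killed.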 As to conditions: P. falciparum 3D7 stage III-V gametocytes, alamarBlue, 72 h; max response: hits give low values. The essentials:
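3D7 gametocytes, stages III–V, 20,000/well; cpd 72 h, 37 °C/5% CO2; + alamarBlue 24 h; fluor. Ex 525/Em 598.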

A short description of experiment [2]: qHTS assay for measurement of the activity of small molecule inhibitors on Zika virus induced Caspase-3 activity in human iPSC derived neural progenitor cells (hNPCs) (AID 1224857). Further: % of control where 0% means no effect; nearly all actives have a fitted effect of over 65% in size. In short, it runs like this:
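Cells were plated at 350 per well and grown 16 to 20 hours. Compound pretreatment lasted one hour, after which ZIKV (2 FFU/cell) was added for 6 hours. Percent inhibition was normalized between uninfected and infected controls.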

Experiment [3] is described as follows: qHTS assay for measurement of the activity of small molecule inhibitors on Zika virus induced Caspase-3 activity in human astrocytoma cells (AID 1224859).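 Further: plate controls were ZIKV-infected untreated cells for no effect and uninfected cells for full effect.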 In short, it runs like this:
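Percent inhibition of virus-induced caspase-3/7 signal is calculated against uninfected and ZIKV-infected control cells. Cells are SNB-19, infected at 2 FFU/cell for 6 h after 1 h compound exposure.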
For orientation: In qHTS, concentration-response curves come from the screen itself.

The nature of experiment [4]: qHTS assay to identify small molecule inhibitors of chordoma cells - UCH-1 (AID 1259355). Further: on the % scale 0 is the no-effect control and ±100 the full control effect; nearly all actives have a fitted effect of over 55% in size. In short, it runs like this:
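A 48hr growth-inhibition format: each drug tested at 15 concentrations together with added auranofin, camptothecin, doxorubicin, rubitecan and topotecan, with cell viability quantified as CellTiter-Glo luminescence.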

A short description of experiment [5]: qHTS assay to identify small molecule inhibitors of chordoma cells - UCH-2 (AID 1259356). Further: series mostly up to about 46 µM; on the % scale 0 is the no-effect control and ±100 the full control effect.
The nature of experiment [6]: P-glycoprotein substrates identified in KB-8-5-11 adenocarcinoma cell line, qHTS therapeutic library screen (AID 1346987). Further: series mostly up to about 44 µM; on the % scale 0 is the no-effect control and ±100 the full control effect; nearly all actives have a fitted effect of over 65% in size. The essentials: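 Human cervical adenocarcinoma KB-8-5-11 cells, selected in colchicine to over-express P-gp and assayed without it, were exposed for 72 h to titrated compounds. An ATP-based luminescent viability signal gave AC50.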
Experiment [7] in a line: NS1 protein of Zika virus - qHTS assay to identify small molecule inhibitors in human HEK 293 cells (AID 1347053).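 Further: series mostly up to about 46 µM; plate controls were infected untreated cells for no effect and uninfected cells for full effect; nearly all actives have a fitted effect of over 55% in size.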 In short, it runs like this:
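Read-out is a two-antibody TR-FRET for ZIKV NS1, normalized between uninfected cells and infected cells. Compound added 1 h before MR766 infection at MOI 0.5; human HEK 293 cells incubated 24 h, 37 C.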

The nature of experiment [8]: qHTS assay for cell viability of HEK293 cells (AID 743288). Further: on the % scale 0 is the no-effect control and ±100 the full control effect; nearly all actives have a fitted effect of over 50% in size. As to conditions: ATP luminescence (CellTiter-Glo), 18 h, hits give low values. The essentials:
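Readout is luciferase-coupled ATP content (CellTiter-Glo luminescence, 30 min room temperature) as a measure of metabolically competent cells. Parental HEK293 cells were plated 5 h or more before compound addition, then treated 18 h at 37 C.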

Experiment [9] can be described thus: qHTS assay for cell viability of the p53RE-bla HCT-116 cell line (AID 743292). Further: on the % scale 0 is the no-effect control and ±100 the full control effect; nearly all actives have a fitted effect of over 55% in size. In short, it runs like this:
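CellSensor p53RE-bla HCT-116 cells, 4,000/well, preincubated 5 h at 37 C, then exposed to compounds in DMSO for 16 h at 37 C. Viability read as CellTiter-Glo luminescence (intracellular ATP) after 30 min at room temperature.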

In the case of `COc1ccc(/C=N/NC(=O)c2ccncc2)cc1OC`, the max response in experiment [1] is -3.84%. The Potency entry in experiment [2], in experiment [4], in [5], in experiment [6] and in [7] was “inactive” each time. Also, the call in [3] was inactive.

Regarding `CN(C)C(=O)Nc1ccc(Cl)c(Cl)c1`, the max response in experiment [1] is -3.3%; in [8], -11.4%. The molecule was called inactive in experiment [9] and in [3]. Moreover, the Potency result in experiment [2], in [4], in experiment [5], in experiment [6] and in experiment [7] was “inactive” each time.

On to `C[C@@H](O)[C@H]1C(=O)N2C(C(=O)O)=C(S[C@@H]3CN[C@H](CNS(N)(=O)=O)C3)[C@H](C)[C@H]12`, for which, in experiment [1], the max response is 13.8%. Moreover, the Potency result in experiment [2], in [4], in experiment [5], in experiment [6] and in [7] was “inactive” throughout. In experiment [3], the call was inactive.

`CC(=O)NO`: in experiment [1], the max response was 6.13%. Moreover, the Potency entry in experiment [2], in [4], in experiment [5], in experiment [6] and in experiment [7] was “inactive” each time. The result in experiment [3] was inactive.

As to `C[N+]1(CC2COC(c3ccccc3)(C3CCCCC3)O2)CCCCC1` (configuration not stated), the Potency in experiment [1] is 11.2 µM (active). The Potency result in experiment [2], in [4], in experiment [5], in [6] and in experiment [7] was “inactive” each time. Besides, in [3], the molecule was classed as inactive.

As to `C/C=C/c1ccc(O)c(OC)c1`, the max response was 26.3% in experiment [1]; -4.69% and 11.4% in [8]. The molecule was classed as inactive in experiment [9] and in experiment [3]. Besides, the Potency entry in [2], in [4], in experiment [5], in [6] and in experiment [7] was “inactive” throughout.

With `COc1cc(C(=O)NCc2ccc(OCCN(C)C)cc2)cc(OC)c1OC`, the max response in experiment [1] is 1.8%. The Potency entry in experiment [2], in experiment [4], in experiment [5], in experiment [6] and in [7] was “inactive” throughout. In addition, in experiment [3], the outcome was inactive.

Turning to `CC1CCc2c(N3CCC(O)CC3)c(F)cc3c(=O)c(C(=O)O)cn1c23` (configuration not stated), the max response in [1] was 21.4%. Also, the Potency result in [2], in experiment [4], in [5], in experiment [6] and in [7] was “inactive” in each case. Also, in experiment [3], the molecule was called inactive.

With `CCC(Cc1c(I)cc(I)c(N)c1I)C(=O)O` (configuration not stated), the max response in experiment [1] was 3.24%. For the same molecule, the Potency entry in [2], in [4], in experiment [5], in [6] and in experiment [7] was “inactive” each time. Moreover, the call in [3] was inactive.

Turning to `CC(=O)Oc1ccc(C)cc1`, the max response in experiment [1] was -2.81%. In addition, the Potency result in experiment [2], in experiment [4], in experiment [5], in experiment [6] and in experiment [7] was “inactive” each time. Further, the outcome in [3] was inactive.

On to `N=C(N)N1CCc2ccccc2C1`, for which the max response in experiment [1] was 4.79%. For the same molecule, the values for the activity change, negative = inhibition in experiment [2], in [3] and in experiment [7] were -12.7% [at 4.53 µM], -0.144% [at 4.53 µM] and -16.4% [at 4.81 µM], respectively. Besides, the Potency entry in experiment [4], in experiment [5] and in experiment [6] was “inactive” in each case.

As to `CCOc1ccccc1C(N)=O`, the max response in experiment [1] is 14%; in experiment [8], 9.95%. Besides, the call in experiment [9] and in experiment [3] was inactive. Also, the Potency entry in experiment [2], in [4], in experiment [5], in experiment [6] and in experiment [7] was “inactive” in each case.

For the molecule `CC(=O)OCC1=C(C(=O)O)N2C(=O)[C@@H](NC(=O)CSc3ccncc3)[C@H]2SC1`, the max response in [1] is -9.74%. The Potency result in [2], in [4], in [5], in [6] and in [7] was “inactive” each time. For the same molecule, the molecule was classed as inactive in experiment [3].

As for `CC(C)Nc1cccnc1N1CCN(C(=O)c2cc3cc(NS(C)(=O)=O)ccc3[nH]2)CC1`, in experiment [1], the max response was -8.7%. Moreover, the Potency result in [2], in [4], in experiment [5], in experiment [6] and in experiment [7] was “inactive” throughout. Further, in [3], the outcome was inactive.

For the molecule `NC1CCN(c2nc3c(cc2F)c(=O)c(C(=O)O)cn3-c2ccc(F)cc2F)C1` (configuration not stated), the max response in experiment [1] was -5.91%. The Potency entry in experiment [2], in [4], in experiment [5], in [6] and in experiment [7] was “inactive” in each case. Further, in experiment [3], the call was inactive.

Consider `COc1ccc(-c2cc(C(F)F)nn2-c2ccc(S(N)(=O)=O)cc2)cc1F`, for which the max response in [1] is 25.1%. Moreover, the Potency result in [2], in experiment [4], in [5], in experiment [6] and in [7] was “inactive” each time. Further, in experiment [3], the call was inactive.

On to `Nc1ccc(S(=O)(=O)NCc2ccccc2)cc1`, for which, in experiment [1], the max response was -10.6%. Besides, the Potency entry in experiment [2], in experiment [4], in [5], in [6] and in experiment [7] was “inactive” throughout. Besides, the molecule was classed as inactive in [3].

With `CN(Cc1ccc(C(C)(C)C)cc1)Cc1cccc2ccccc12`, the max response in experiment [1] was 18.1% and -10.3%. Besides, the Potency result in [2], in [4], in experiment [5], in experiment [6] and in [7] was “inactive” in each case. Besides, the molecule was classed as inactive in experiment [3].

Take `CCCN(CCC)S(=O)(=O)c1ccc(C(=O)O)cc1`: the max response is 12.9% in experiment [1]; 7.44% and -5.93% in [8]. For the same molecule, the molecule was classed as inactive in experiment [9] and in experiment [3]. The Potency result in experiment [2], in experiment [4], in experiment [5], in experiment [6] and in [7] was “inactive” each time.

Regarding `Cc1ncc(CO)c(C=O)c1O`, in experiment [1], the max response is -3.85%. Also, the Potency entry in experiment [2], in experiment [4], in [5], in experiment [6] and in experiment [7] was “inactive” in each case. The result in experiment [3] was inactive.

With `O=C(O)C1(C(=O)O)CCC1.[NH2-].[NH2-].[Pt+2]`, the max response in [1] is -10.4%. The Potency entry in experiment [2], in experiment [4], in experiment [5], in experiment [6] and in experiment [7] was “inactive” throughout. Besides, the molecule was called inactive in experiment [3].

For the molecule `CCCCCCCCCCCCCCCCO`, the max response in experiment [1] is 19.3%; in experiment [8] it was -3.2%. Besides, the Potency result in experiment [2], in [4], in experiment [5], in experiment [6] and in experiment [7] was “inactive” in each case. For the same molecule, the molecule was called inactive in experiment [3].

`COc1cc([C@H]2Oc3cc([C@H]4Oc5cc(O)cc(O)c5C(=O)[C@@H]4O)ccc3O[C@@H]2CO)ccc1O`: the max response in experiment [1] is -1.37%; in [8] it was 5.85%. Besides, the molecule was classed as inactive in experiment [9] and in [3]. The Potency entry in [2], in experiment [4], in experiment [5], in experiment [6] and in [7] was “inactive” each time.

(Values after PubChem BioAssay (NCATS).)
